FLuc modulator: counter-screen for miR-21 project: firefly luciferase inhibitors or activators; Potency, µM (series often up to 57.5 µM), without a hit: at the highest dose activity change, negative = inhibition, most hits filed as inhibitors; AID 588342; purified FLuc, Km substrates, luminescence inhibition; hit rate 6.9% among 360,000;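 note: plate controls were vehicle for no effect and reference inhibitor for full effect; nearly all actives have a fitted effect of over 55% in size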
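Purified P. pyralis luciferase, 10 nM final, with Km-level 10 uM D-luciferin and 10 uM ATP in 50 mM Tris acetate pH 7.5, 10 mM Mg acetate, 0.01% Tween-20, 0.05% BSA; 6-point qHTS titration about 60 µM downward; luminescence read.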
ELG1 repair inh: ELG1-dependent DNA repair inhibition | HEK293T ELG1-luciferase reporter, luminescence, 16 h; DNA damage induced by 5-fluorouridine | Potency, µM (top dose mostly 46.1 µM), without a hit: at the top dose activity change, negative = inhibition, most hits filed as inhibitors | hit rate 2.3% among 330,000; note: % is set by controls: 0 for no effect and ±100 for the full control effect; nearly all actives have a fitted effect of over 55% in size
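Quantitative HTS, concentration-response format. 2,000 cells/well co-treated with 5-fluorouridine and compound, 16 hr in 5% CO2 at 37 °C; ONE-Glo luminescence read after 30 min.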
ELG1 genotoxic: inducers of genotoxicity in HEK293T ELG1-luciferase cells. hit rate 1.3% among 330,000. AID 504466. HEK293T ELG1-luciferase reporter, luminescence, 16 h. Potency, µM (titrated, usually from 46 µM), for the others: top-dose activity change, positive = activation, actives largely listed as activators; note: % of control where 0% means no effect; nearly all actives have a fitted effect of over 60% in size
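Reporter readout depends on ELG1 protein level, which increases with genetic stress. After 16 hr compound exposure at 37 °C, luciferase activity was quantified using ONE-Glo.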
Rab9 promoter act: activates the Rab9 promoter; Huh7 Rab9 promoter-luciferase reporter, luminescence, 24 h; Potency, µM (highest dose often 9.22 µM), inactives show at the top dose activation, negative = inhibition, hits mostly activators; hit rate 2.8% among 320,000; AID 485297; note: % of control where 0% means no effect; nearly all actives have a fitted effect of over 60% in size
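Quantitative HTS format; Huh7 Rab9-luciferase reporter cells (1500/well) receive compound 2 h post-plating, incubate 24 h at 37 °C, then get luciferase reagent for 10 min before luminescence reading.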
NPC1 promoter act: NPC1 promoter activation; Huh7 NPC1 promoter luciferase reporter, 24 h; Potency, µM (titrated, usually from 9.22 µM), for the others: top-dose activation, hits mostly activators; hit rate 2.4% among 320,000; AID 485313; note: % of control where 0% means no effect; nearly all actives have a fitted effect of over 60% in size
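Luminescence from an NPC1 promoter-driven luciferase reporter in stably transfected Huh7 cells was measured after 24 h compound treatment at 37 °C, followed by 10 min ambient incubation with luciferase detection reagent.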
SMN2 splice up: increases expression of the SMN2 splice variant; HEK293 SMN2-luciferase splicing reporter, luminescence, 30-36 h; Potency, µM (top dose mostly 46.1 µM), for inactives: at the top dose activity change, positive = activation, actives largely listed as activators; hit rate 2.8% among 210,000; AID 1458; note: % of control where 0% means no effect; nearly all actives have a fitted effect of over 55% in size
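qHTS luciferase splicing reporter: luminescence rises when SMN2 exon 7 is included in transfected HEK293 cells. Compound exposure lasted 30-36 h at 37C, with 4.5 mM final sodium butyrate as control, followed by a ONE-Glo read.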
ELG1 FLuc counter: luciferase inhibition in cell-free luciferin readout for ELG1 hits. shares compounds with ELG1 repair inh. cell-free firefly luciferase luminescence counter-screen, ViewLux. Potency, µM (top dose mostly 46.1 µM), for the others: at the top dose activity change, negative = inhibition, actives largely listed as inhibitors. hit rate 3% among 350. AID 624247; note: % is set by controls: 0 for no effect and ±100 for the full control effect
ELG1 Luc conf: human ELG1 repair inhibition, luciferase-tagged ELG1 confirmation; HEK293T ELG1-luciferase levels, luminescence; cells co-treated with 5-fluorouridine; AID 624248; shares compounds with ELG1 repair inh; hit rate 68% among 670; Potency, µM (titrated, usually from 46.1 µM), without a hit: at the top dose activity change, negative = inhibition, most hits filed as inhibitors; note: % is set by controls: 0 for no effect and ±100 for the full control effect; nearly all actives have a fitted effect of over 55% in size
ELG1-Luc MMS: MMS-stimulated human ELG1 repair inhibition, confirmed | shares compounds with ELG1 repair inh | HEK293T luciferase-tagged ELG1 level, MMS stimulated | Potency, µM (highest dose often 46.1 µM), for the others: at the highest dose activity change, negative = inhibition, hits mostly inhibitors | hit rate 53% among 670; note: % is set by controls: 0 for no effect and ±100 for the full control effect; nearly all actives have a fitted effect of over 60% in size
ELG1 5FU viab: confirmation of ELG1 repair inhibitors: viability with 5FU; shares compounds with ELG1 repair inh; cell viability with 5-FU, ELG1-dependent repair; Potency, µM (titrated, usually from 46.1 µM), for the others: at the highest dose activity change, negative = viability loss, actives largely listed as cytotoxic; 670 tested, under 10 active; AID 624250;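 note: ELG1-luc HEK293T cells cotreated with 5-fluorouridine at 10 µM final; viability measured 16 h after compound addition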
ELG1 MMS viab: confirmation of ELG1 repair inhibitors: viability with MMS; shares compounds with ELG1 repair inh; Cell viability with MMS, ELG1-dependent DNA repair; Potency, µM (series often up to 46.1 µM), for the others: at the top dose activity change, negative = viability loss, usual class: cytotoxic; hit rate 33% among 670; AID 624251;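 note: ELG1-luc HEK293T cells co-treated with 10 µM MMS; viability read 16 h after compound addition; % is set by controls: 0 for no effect and ±100 for the full control effect; nearly all actives have a fitted effect of over 60% in size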
ELG1 unstim viab: unstimulated viability counter-screen for ELG1 repair hits; shares compounds with ELG1 repair inh; cell viability counter-screen, unstimulated, luminescence; Potency, µM (top dose mostly 45.9 µM), for inactives: at the top dose activity change, negative = loss of viability, hits mostly cytotoxic; hit rate 8% among 900;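 note: compound exposure lasted 16 hours before reading; % is set by controls: 0 for no effect and ±100 for the full control effect; nearly all actives have a fitted effect of over 55% in size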
FLuc enzyme: counter-screen for ELG1 repair inhibitors: firefly luciferase inhibition. Potency, µM (highest dose often 57.5 µM), inactives show at the top dose activity, negative = inhibition, actives largely listed as inhibitors. hit rate 10% among 350. purified firefly luciferase, luminescence counter-screen. shares compounds with ELG1 repair inh. AID 624253; note: % is set by controls: 0 for no effect and ±100 for the full control effect
Starred values were filed as active, the others as inactive; ? = inconclusive; . = not tested or not shown; [ ] = another dose, or the depositor's remark. Only some compounds are listed: those with a hit (about 9.3% of all), similar ones and a draw of the others. Calls come from the whole dose curve; as a rule, active = well fitted curve in the direction sought with a large enough effect; inconclusive = small, poorly fitted or top-dose-only effect, or another doubt; inactive = no such curve, though single readings can be large; an effect the other way counts as inactive or inconclusive. Potency is the fitted concentration of half-maximal effect.

SMILES	FLuc modulator	ELG1 repair inh	ELG1 genotoxic	Rab9 promoter act	NPC1 promoter act	SMN2 splice up	ELG1 Luc conf	ELG1-Luc MMS	ELG1 5FU viab	ELG1 MMS viab	ELG1 unstim viab	others
Cc1cc2ncc(-c3ccccc3)nc2cc1C	0.6µM*	?	1.6µM*	0.79µM*	1.3µM*	5µM*	.	.	.	.	?
CNc1ccc(/C=C2\C=Cc3ccccc32)cc1	.	.	.	.	.	.	.	.	.	.	-5%	ELG1 FLuc counter=58%;FLuc enzyme=0.73µM*
CC(=O)Nc1ccc(NC(=O)C(C)OC(=O)/C=C/c2cn(-c3ccccc3)nc2-c2cccnc2)cc1 (stereo unspecified)	-1%	1.6µM*	-7%	-9%	-4%	-29%	0.79µM*	25µM*	?	25µM*	?
O=C(CSc1nc2ccccc2c(=O)n1-c1ccccc1)N/N=C/C=C/c1ccccc1[N+](=O)[O-]	-17%	2.9µM*	-2%	0%	-10%	-17%	10µM*	3%	?	?	-1%	ELG1 FLuc counter=3%;FLuc enzyme=-11%
O=c1c2ccccc2oc2c1oc1ccccc12	.	?	?	.	.	.	.	.	.	.	-15%
COCc1nc2c([nH]1)c(=O)n(C)c(=O)n2CC(C)C	-1%	?	0%	4%[46.1 µM]	6%[46.1 µM]	16%	.	.	.	.	.
COc1ccc2c(c1)CCc1c(C(=O)NCCc3ccc(OC)c(OC)c3)noc1-2	-1%	?	2%	-12%	-1%	-28%	.	.	.	.	.
N#Cc1c(Cl)cccc1N1CCC(C(N)=O)CC1	0%	-1%	3%	0%	3%	.	.	.	.	.	.
Cc1nn(-c2ccccc2)c(N2CCCC2)c1/C=N/n1cnc2scc(-c3ccccc3)c2c1=O	3%	13µM*	-24%	1%	0%	-12%	4.5µM*	?	6%	-9%	?	ELG1 FLuc counter=2%;FLuc enzyme=-4%
O=C(NCc1ccc2c(c1)OCO2)C1CC(=O)N(CCc2ccc(F)cc2)C1 (stereo unspecified)	-1%	-4%	-3%	-2%	0%	.	.	.	.	.	.
Cc1ccc(Cl)cc1NC(=O)CN(C)S(=O)(=O)c1ccc2c(c1)n(C)c(=O)c(=O)n2C	3%	.	.	.	.	1%	.	.	.	.	.
O=C(/C=C1\NC2(CCCC2)Cc2ccccc21)C(=O)N/N=C/c1ccccc1O	-2%	2.3µM*	1%	-24%	-20%	-80%	?	8.9µM*	0%	?	-5%
COCCN(Cc1nc(C(c2ccccc2)c2ccccc2)no1)C(C)C	3%	-4%	-1%	0%	1%	.	.	.	.	.	.
O=C(N/N=C\C=C\c1ccc(Br)cc1)c1ccc2c(c1)OCO2	3%	-11%	5%	-3%	1%	.	.	.	.	.	.
CC(=O)c1ccc(NC(=O)CN2C(=O)/C(=C/C=C/c3ccccc3)SC2=S)cc1	?	1%	4%	3%	-1%	22%	.	.	.	.	.
Cc1nn(-c2ccccc2)c(N2CCCC2)c1/C=N/NC(=O)c1cc(-c2cccnc2)nc2ccccc12	1%	4.6µM*	-9%	-10%	-3%	-26%	8.9µM*	28µM*	6%	-11%	?
CN(C)c1ccc(C(c2ccc(N(C)C)cc2)c2ccc([N+](=O)[O-])cc2)cc1	6%	-20%	-6%	-1%	-3%	-18%[9.22 µM]	.	.	.	.	.
Cc1ccc(-n2nnnc2SCC(=O)Nc2ccccc2-c2ccccc2)cc1C	2%	?	0%	1%	3%	-36%	.	.	.	.	.
COc1cnc(-c2ccccn2)nc1Sc1ccc(Cl)cc1	-2%	0.37µM*	-9%	0%	-3%	-81%	28µM*	?	15%	-12%	-11%	ELG1 FLuc counter=5%;FLuc enzyme=-7%
Cc1ccccc1N1CCN(C2=NC(=O)/C(=C/c3cn[nH]c3-c3ccccc3)S2)CC1	4%	0.82µM*	1%	-2%	-1%	3%	1.3µM*	0%	?	1%	0%	ELG1 FLuc counter=33%;FLuc enzyme=-3%
CCN1C(=O)/C(=C2/C=CC=CN2C)SC1=S	-7%	20%	-3%	2%	1%	9%	.	.	.	.	.
O=C(NC1CCSc2ccccc21)c1ccc(F)cc1 (stereo unspecified)	-1%	4%	-9%	4%	-7%	.	.	.	.	.	.
O=C(Nc1ccc(O)c(-c2nc3ccccc3s2)c1)c1cccs1	?	?	3%	-1%	8%	15%	.	.	.	.	.
CCCCc1nc2ccccc2[nH]1	2%	10%	0%	-5%	2%	6%	.	.	.	.	.
CCOc1ccccc1C(=O)NCC(=O)OCC(=O)c1c(N)n(C)c(=O)n(C)c1=O	.	9%	6%	.	.	.	.	.	.	.	.
Cc1cc([N+](=O)[O-])cc(/C=N/n2c(C)nc3ccccc3c2=O)c1O	3%	?	1%	-1%	1%	.	.	.	.	.	.
COC(=O)c1ccc(NC(=O)c2ccc(N(C)S(C)(=O)=O)cc2)cc1	-13%	3.7µM*	-1%	-26%	-11%	.	-12%	5µM*	-7%	5µM*	?
CCOc1cc(/C=N\Nc2nc(Nc3ccccc3)nc(N3CCOCC3)n2)ccc1OC(=O)c1ccco1	?	2.3µM*	-8%	-12%	0%	-17%	1.6µM*	?	?	?	?
